Data as given in PubChem BioAssay (EPA / NIEHS).
Active and inactive are the calls of the source. The calls were made as follows: active = hit-call score of the fitted dose curve at least 0.9, where 1 is the maximum; inactive = score below 0.9.

Columns and labels:
Conditions in all cases: mRNA level, 48 h; actives raise or lower the signal
CYP2C9 (gene 1559) = experiment: LTEA_HepaRG_CYP2C9: Life Technologies and Expression Analysis (LTEA) Assay for CYP2C9 using HepaRG (AID 2283484)
Method in brief: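 Eight-point concentration-response (highest 100 uM, half-log dilutions) in HepaRG cells for 48 h; CYP2C9 expression by qRT-PCR normalized to ACTB, GAPDH, POLR2A. Bidirectional fit, DMSO baseline.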

CYP2E1 (gene 1571) = experiment: LTEA_HepaRG_CYP2E1: Life Technologies and Expression Analysis (LTEA) Assay for CYP2E1 using HepaRG (AID 2283485)
Method in brief: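 CYP2E1 transcript measured by Fluidigm qRT-PCR against three housekeeping genes in human HepaRG cells treated 48 h (top 100 uM, half-log steps, 0.5% DMSO vehicle). Gain or loss fitted relative to DMSO baseline.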

CYP4A11 (gene 1579) = experiment: LTEA_HepaRG_CYP4A11: Life Technologies and Expression Analysis (LTEA) Assay for CYP4A11 using HepaRG (AID 2283486)
Method in brief: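 Readout is CYP4A11 mRNA induction or suppression (qRT-PCR, ACTB/GAPDH/POLR2A normalization) in human HepaRG cells after 48 h chemical treatment, concentrations to 100 uM in 0.5% DMSO, fitted bidirectionally against vehicle.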

[1] = read-out: Cytochrome P450 3A4 (Homo sapiens) (UniProt P08684); experiment: LTEA_HepaRG_CYP3A4: Life Technologies and Expression Analysis (LTEA) Assay for CYP3A4 using HepaRG (AID 2283487)
Method in brief: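 In a human hepatic line (HepaRG), duplicate wells were treated 48 h with up to 100 uM chemical in half-log dilutions. Endpoint: CYP3A4 mRNA induction or loss relative to 0.5% DMSO vehicle, by qRT-PCR.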

[2] = read-out: DNA damage-inducible transcript 3 (DDIT3), DDIT3 (gene 1649); experiment: LTEA_HepaRG_DDIT3: Life Technologies and Expression Analysis (LTEA) Assay for DNA damage-inducible transcript 3 (DDIT3) using HepaRG (AID 2283488)
Method in brief: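 DDIT3 transcript was quantified by qRT-PCR with ACTB/GAPDH/POLR2A normalization after 48 h chemical treatment of differentiated HepaRG cells in 0.5% DMSO. Dosing was eight-point, half-log, top 100 uM, duplicate wells. Curves fitted bidirectionally versus DMSO.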

[3] = read-out: Pro-epidermal growth factor (Homo sapiens) (UniProt P01133); experiment: LTEA_HepaRG_EGF: Life Technologies and Expression Analysis (LTEA) Assay for Epidermal growth factor (EGF) using HepaRG (AID 2283489)
Method in brief: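 EGF expression changes in human HepaRG cells are scored by bidirectional fitting relative to 0.5% DMSO controls. Chemicals are tested at eight half-log concentrations up to 100 uM for 48 h in serum-free induction medium.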

[4] = read-out: Early growth response protein 1 (EGR1) transcription factor, EGR1 (gene 1958); experiment: LTEA_HepaRG_EGR1: Life Technologies and Expression Analysis (LTEA) Assay for Early growth response protein 1 (EGR1) transcription factor using HepaRG (AID 2283490)
Method in brief: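 EGR1 expression change in human HepaRG after 48 h chemical exposure, assessed by housekeeping-normalized qRT-PCR; concentration-response up to 100 uM, fitted in both directions against DMSO controls.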

[5] = read-out: Ezrin (EZR), EZR (gene 7430); experiment: LTEA_HepaRG_EZR: Life Technologies and Expression Analysis (LTEA) Assay for Ezrin (EZR) using HepaRG (AID 2283491)
Method in brief: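 Gain or loss of EZR mRNA is scored relative to 0.5% DMSO in human HepaRG cultures treated 48 h with test chemicals in duplicate, eight half-log concentrations from 100 uM.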

[6] = read-out: Cytochrome P450 3A7 (Homo sapiens) (UniProt P24462); experiment: LTEA_HepaRG_CYP3A7: Life Technologies and Expression Analysis (LTEA) Assay for CYP3A7 using HepaRG (AID 2283492)
Method in brief: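 Cells were thawed, plated, cultured 48 h, then treated for a further 48 h with chemicals (eight-point half-log series from 100 uM, 0.5% DMSO). RNA was isolated and CYP3A7 expression quantified by qRT-PCR normalised to ACTB, GAPDH and POLR2A.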

CYP3A5 (gene 1577) = experiment: LTEA_HepaRG_CYP3A5: Life Technologies and Expression Analysis (LTEA) Assay for CYP3A5 using HepaRG (AID 2283493)
Method in brief: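 mRNA levels were quantified by qRT-PCR on Fluidigm arrays and normalized to three housekeeping genes. Differentiated HepaRG cells received 48 h exposure (top 100 uM, half-log steps, 0.5% DMSO vehicle, duplicate); bidirectional fitting versus DMSO.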

Measured: AC50

Chain of Cytochrome P450 3A4 (Homo sapiens) (P08684 whole entry, looked up): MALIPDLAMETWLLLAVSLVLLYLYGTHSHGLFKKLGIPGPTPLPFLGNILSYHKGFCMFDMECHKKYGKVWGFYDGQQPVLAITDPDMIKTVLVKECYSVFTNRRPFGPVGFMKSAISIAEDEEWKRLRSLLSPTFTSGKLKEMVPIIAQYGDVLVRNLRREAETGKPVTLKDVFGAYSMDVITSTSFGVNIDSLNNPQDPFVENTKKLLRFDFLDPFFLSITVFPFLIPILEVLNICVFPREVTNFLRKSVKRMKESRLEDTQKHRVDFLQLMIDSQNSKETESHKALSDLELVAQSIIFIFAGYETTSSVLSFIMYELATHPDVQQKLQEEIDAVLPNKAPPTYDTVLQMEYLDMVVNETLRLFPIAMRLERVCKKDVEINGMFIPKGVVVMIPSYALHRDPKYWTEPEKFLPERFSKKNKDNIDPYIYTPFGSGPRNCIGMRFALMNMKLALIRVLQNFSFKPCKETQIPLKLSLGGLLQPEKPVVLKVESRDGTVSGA
Chain of Cytochrome P450 3A7 (Homo sapiens) (P24462 whole entry, looked up): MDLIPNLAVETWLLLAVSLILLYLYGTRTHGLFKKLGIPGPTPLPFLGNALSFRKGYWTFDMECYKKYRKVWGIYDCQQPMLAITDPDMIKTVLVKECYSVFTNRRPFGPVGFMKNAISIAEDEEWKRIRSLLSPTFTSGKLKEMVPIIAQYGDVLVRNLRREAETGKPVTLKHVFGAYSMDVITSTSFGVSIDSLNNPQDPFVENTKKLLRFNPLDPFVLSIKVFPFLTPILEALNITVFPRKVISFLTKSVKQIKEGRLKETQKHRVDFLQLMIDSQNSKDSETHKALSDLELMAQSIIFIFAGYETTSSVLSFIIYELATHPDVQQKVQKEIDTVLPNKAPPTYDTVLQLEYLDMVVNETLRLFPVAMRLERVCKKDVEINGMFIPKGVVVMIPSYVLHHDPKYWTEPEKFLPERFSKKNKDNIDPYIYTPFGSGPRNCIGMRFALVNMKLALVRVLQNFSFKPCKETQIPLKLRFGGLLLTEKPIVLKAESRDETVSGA

NC(=O)N(O)[C@@H]1COc2cc(OCc3ccccc3)ccc21
active: CYP2E1 (gene 1571) 50 µM
inactive: all other assays above

O=S(=O)(O)c1ccc(N=Nc2c(O)ccc3cc(S(=O)(=O)O)ccc23)cc1
inactive: all assays above

OCC(CO)(CO)CO
not listed: [3]
inactive: all other assays above

Cc1ccc(S(=O)(=O)NC(=O)NN2CCCCCC2)cc1
inactive: [2] | [3] | [4] | [5]

CCCCCCOC(=O)CC(CC(=O)OCCCCCC)(OC(=O)CCC)C(=O)OCCCCCC
active: [1] 17.7 µM
inactive: all other assays above

COCc1nnc(-c2ccc[n+]([O-])c2)n1-c1c(Cl)c(Cl)cc2[nH]c(=O)c(=O)[nH]c12
inactive: all assays above

C[C@]12C=CC(=O)C=C1CC[C@H]1[C@@H]3C[C@@H](O)[C@](O)(C(=O)CO)[C@@]3(C)C[C@H](O)[C@@]12F
not listed: [3]
inactive: all other assays above

CCOc1ccc2[nH]cc(C(=O)NCc3ccccc3)c(=O)c2n1
active: CYP2E1 (gene 1571) 63 µM | CYP4A11 (gene 1579) 76.5 µM | [1] 29.2 µM
inactive: all other assays above

NC(=O)N1c2ccccc2C=Cc2ccccc21
active: CYP2E1 (gene 1571) 41.8 µM
not listed: [1] | [6]
inactive: all other assays above

COS(C)(=O)=O
inactive: all assays above

COc1cc(C(C)C)c2c(c1)S(=O)(=O)N(COc1cc(=O)n3cccc(OCCN4CCCCC4)c3n1)C2=O
active: CYP2C9 (gene 1559) 23.6 µM | CYP2E1 (gene 1571) 17.2 µM | CYP4A11 (gene 1579) 20.8 µM | [1] 20.8 µM | [3] 8.03 µM | [4] 15.4 µM | [6] 23.6 µM | CYP3A5 (gene 1577) 20.9 µM
inactive: [2] | [5]

Cn1c(=O)c2[nH]cnc2n(C)c1=O
not listed: CYP2C9 (gene 1559)
inactive: all other assays above

CC(C)C(=O)Nc1ccc([N+](=O)[O-])c(C(F)(F)F)c1
active: CYP2C9 (gene 1559) 66 µM | CYP2E1 (gene 1571) 43.9 µM | CYP4A11 (gene 1579) 50.4 µM | [2] 87.5 µM | [3] 50 µM | [4] 81.9 µM
inactive: [5] | CYP3A5 (gene 1577)

OC[C@H]1O[C@@H]2O[C@H]3[C@H](O)[C@@H](O)[C@@H](O[C@H]4[C@H](O)[C@@H](O)[C@@H](O[C@H]5[C@H](O)[C@@H](O)[C@@H](O[C@H]6[C@H](O)[C@@H](O)[C@@H](O[C@H]7[C@H](O)[C@@H](O)[C@@H](O[C@H]1[C@H](O)[C@H]2O)O[C@@H]7CO)O[C@@H]6CO)O[C@@H]5CO)O[C@@H]4CO)O[C@@H]3CO
not listed: [1]
inactive: all other assays above

CCCCCCCCCCCCCCCCOS(=O)(=O)O
active: CYP2E1 (gene 1571) 38.5 µM
inactive: all other assays above

c1ccc(C(O[C@@H]2CCCN(CCc3ccc4c(c3)OCO4)C2)c2ccccc2)cc1
active: CYP2C9 (gene 1559) 85.2 µM | CYP2E1 (gene 1571) 50 µM | CYP4A11 (gene 1579) 59.7 µM | [2] 63.6 µM | [4] 84.1 µM | CYP3A5 (gene 1577) 81.9 µM
inactive: [3] | [5]

CCc1cccc(CC)c1N
inactive: all assays above

OC(CCl)CCl
inactive: all assays above
